SARS PLP yeast – qHTS of Yeast-based Assay for SARS-CoV PLP. S. cerevisiae expressing SARS-CoV PLpro, growth rescue. Potency, µM (top dose mostly 32.9 µM), actives largely listed as activators. 330,000 compounds, 0.19% hits; calls by dose curve; further: nearly all actives have a fitted effect of over 55% in size
Sm TGR inh – qHTS Assay for the Inhibitors of Schistosoma Mansoni Peroxiredoxins; purified TGR, DTNB reduction, TNB absorbance 405 nm; Potency, µM (highest dose often 114 µM), usual class: inhibitors; 360,000 compounds, 3% hits; AID 485364, 2010; active means well fitted inhibition curve with a large enough effect; inconclusive means small, poorly fitted or top-dose-only effect; inactive means no such curve, though single readings can be large or run the other way; further: nearly all actives have a fitted effect of over 60% in size
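TGR 20 nM + NADPH 100 uM (dispensed conc.), cpd preinc 15 min RT; start with NADPH (500 uM addition) then DTNB (15 mM addition). Kinetic TNB absorbance, 405 nm filter. Four-parameter Hill fit across titration.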
Each line names hits and unclear results; the compound was inactive in the other large screens. Most compounds without a hit are left out; they make up all but 3% or so of the library.

CC1(C)CC(=O)c2cc(-c3nc(-c4ccc(Cl)cc4)cs3)c(=O)[nH]c2C1	none (no result: SARS PLP yeast)
CCN(CC)C(=O)CSc1nc2ccccc2c(=O)n1-c1cccc(OC)c1	none
CS(=O)(=O)N1CCc2cc(C(=O)Nc3cccc(F)c3)ccc21	none (no result: SARS PLP yeast)
COc1ccc(NC(=O)Cn2ncc3c4ccccc4n(Cc4ccccc4)c3c2=O)cc1OC	none (no result: SARS PLP yeast)
COC(=O)c1ccc(CSc2ccc3nnc(-c4cccnc4)n3n2)o1	Sm TGR inh 40µM
Cc1nn(-c2ccccc2)c2sc(C(=O)Nc3cccc(O)c3)cc12	none (no result: SARS PLP yeast)
Cc1ccc(C)c(NC(=O)c2ccc3c(c2)CCCN3S(C)(=O)=O)c1	none (no result: SARS PLP yeast)
COc1ccc(C(=O)COC(=O)CCNS(=O)(=O)c2ccccc2)cc1Br	none
O=c1c(Cl)c(Cl)cnn1-c1ccccc1	Sm TGR inh 39.8µM
O=C(OCc1nnc(-c2ccccc2Br)o1)c1ccco1	none (no result: Sm TGR inh)
COc1cc(/C=C2\C(=O)NC(=O)N(c3ccccc3)C2=O)cc(OC)c1OC	Sm TGR inh inconclusive
CCn1c(-c2cc(C3CC3)nc3ccccc23)n[nH]c1=S	Sm TGR inh 45µM
COc1ccc(NC(=O)C2CCCN(S(=O)(=O)c3ccc(F)cc3)C2)cc1 (centres undefined)	none (no result: SARS PLP yeast)
Cc1ccc(N(CC2CO2)S(=O)(=O)c2ccc(C)cc2)cc1 (centres undefined)	Sm TGR inh inconclusive
COC(=O)c1ccc(NC(=O)CCc2c(C)nn(-c3ccc(N4CCOCC4)nn3)c2C)cc1	none (no result: SARS PLP yeast)
Cc1c(Cl)cccc1NC(=O)N1CCN(Cc2cc(=O)n3nc(-c4ccccc4F)sc3n2)CC1	none (no result: SARS PLP yeast)
Cc1cn2c(=O)cc(COC(=O)c3cccc(NC(=O)c4ccc(C(C)(C)C)cc4)c3)nc2s1	none (no result: SARS PLP yeast)
C=CCN(CC=C)Cc1c(O)ccc2c(=O)c(-c3ccccc3)coc12	Sm TGR inh 13µM
Cc1ccc(-n2ncc(C(=O)NCCN3CCOCC3)c2C2CCN(C(=O)OC(C)(C)C)CC2)c(C)c1	none (no result: SARS PLP yeast)
COCCN1CCn2c(nc3cc(NC(=O)c4ccc(OC)cc4)ccc32)C1	SARS PLP yeast inconclusive, Sm TGR inh 16µM
O=c1oc2ccccc2c(Cl)c1CN1CCCCC1	Sm TGR inh 4.5µM
CCN(CCO)c1ncnc2c1sc1nc(C(C)C)c3c(c12)CC(C)(C)OC3	none
COc1ccc(OC)c(S(=O)(=O)NCc2ccc3c(c2)CCN3C(=O)c2cccc(C)c2)c1	none (no result: SARS PLP yeast)
C/C=C(\C)C(=O)Nc1cccc(C2=NOC3(C2)C[C@@H](C(N)=O)N(C(=O)/C(C)=C/C)C3)c1 (some centres undefined)	none
CC(C)Oc1ccc(CNC(=O)c2ccc(NC(=O)c3nsc4ccccc34)cc2)cc1	none (no result: SARS PLP yeast)
CSc1ccc(/C=N/N2CCN(Cc3ccc(C)cc3C)CC2)cc1	none
O=C(CN1C(=O)c2cccnc2Sc2ccccc21)Nc1cc(F)ccc1F	none (no result: SARS PLP yeast)
CNc1cccccc1=S	Sm TGR inh 5.6µM
Cc1ccc(-n2c(Cl)c(Cl)nc(Cl)c2=O)cc1	Sm TGR inh 0.79µM
CN(C)c1cc(-c2ccc(Cl)cc2)oc(=O)c1Cl	none
FC(F)(F)c1ccc2c(c1)C1C=CCC1C(c1ccncc1)N2 (centres undefined)	none
CCOC(=O)C#CC(CCc1ccccc1)OS(N)(=O)=O (centres undefined)	Sm TGR inh 11µM
O=S(=O)(c1ccccc1)c1nc(-c2ccco2)oc1NCCCn1ccnc1	Sm TGR inh 39.8µM
O=C(O)/C(=C\c1ccc(-c2ccccc2[N+](=O)[O-])o1)c1ccccc1	Sm TGR inh 35µM
C/C(=C\c1ccc2c(c1)OCO2)C1Nc2cccc3cccc(c23)N1	Sm TGR inh 20µM
COc1ccc(CN2CCOCC2)cc1OC	none
COc1ccc(OC)c(CNC(=O)C2CCCCN2S(=O)(=O)c2ccc(F)cc2)c1 (centres undefined)	none (no result: SARS PLP yeast)
CC1(C)CC(=O)C2=C(C1)Nc1ccccc1NC2c1cccs1 (centres undefined)	none
COC(=O)/C(=C/c1cn(C)c2ccccc12)[N+](=O)[O-]	Sm TGR inh inconclusive
Cc1cc(=O)n(Cc2c(F)cccc2Cl)c2c1c(C)nn2C	none (no result: SARS PLP yeast)
O=c1c(Cl)c(Cl)cnn1Cc1ccccc1Cl	Sm TGR inh 12.6µM
O=C1c2cccnc2C(Nc2ccccc2)N1Cc1ccco1 (centres undefined)	Sm TGR inh 25µM
Cc1nc2c3ccccc3nc(NNC(=O)CCC(=O)O)n2n1	none (no result: SARS PLP yeast)
COc1ccc(N2C(=O)CC(NC3CC3)C2=O)cc1 (centres undefined)	none
COc1ccc(C(=O)CN2C(=O)N(c3ccc(C(C)=O)cc3)S(=O)(=O)c3ccccc32)cc1	none (no result: SARS PLP yeast)
Cc1ccc(CCNS(=O)(=O)c2ccc3c(c2)CCN3C(=O)CCC(=O)O)cc1	none (no result: SARS PLP yeast)
Fc1cccc(NCc2ccccc2-c2nnc(-c3ccccc3Cl)o2)c1	none (no result: SARS PLP yeast)
Cn1c(SC2=CS(=O)(=O)c3ccccc32)nc2ccccc21	Sm TGR inh 40µM
O=c1c(Cc2ccc(F)cc2)c(O)ccn1Cc1ccco1	none
O=C(CSc1nnc(-c2cc3ccccc3cc2O)n1Cc1ccco1)c1ccc(F)cc1	none
Cc1ccc(CN2CCSc3ccc(C(=O)Nc4ccc(C)cc4)cc32)cc1	none (no result: SARS PLP yeast)
Cc1ccc(-c2n[nH]c(=S)n2/N=C/c2ccc(C)o2)cc1	none
Cc1ccc(S(=O)(=O)/N=C2\C(=O)c3ccccc3C([O-])=C2n2cc[n+](CCC(C)C)c2)cc1	none
CCN(c1ccccc1)S(=O)(=O)c1cc(Br)cc2c1N(C(=O)C1CC1)CC2	none (no result: SARS PLP yeast)
